Experiment [1] has as its target Short transient receptor potential channel 4 (Mus musculus) (UniProt Q9QUQ5). Put plainly: mouse TRPC4 channel inhibitors, dose response, cell-based, HEK293 TRPC4/mu-opioid, Fluo-4 calcium (AID 434942).
A short description of experiment [2]: thallium flux activation in parental CHO cells, counter-screen for KCNQ1 potentiator project (AID 493006;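 active = duplicate-averaged activation above buffer control mean plus 5 SD of those controls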;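 as to activation: fluorescence ratio of max minus min over baseline after K+ and Tl+ depolarization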). To be noted: parental CHO-K1 cells, FluxOR thallium flux, at 10 µM; active compounds read high.
Experiment [3] concerns the target Potassium voltage-gated channel subfamily KQT member 1 (Homo sapiens) (UniProt P51787). The experiment in a line: KCNQ1 potassium channel potentiators, confirmation, FluxOR thallium flux, CHO cells, duplicates (AID 493007;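 active = potentiation averaged over duplicate wells exceeding buffer-only control mean by more than 3 SD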;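 as to outcome: cells depolarized by a potassium plus thallium sulfate stimulus after compound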;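 as to potentiation: 0% = buffer-only wells and 100% = R-L3 activator control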). The note with it: KCNQ1 cell line, FluxOR thallium flux fluorescence, at 10 µM; active compounds read high, % of reference activator effect, buffer zero.

Experiment [4] concerns the target Potassium voltage-gated channel subfamily KQT member 2 (Rattus norvegicus) (UniProt O88943). The experiment in a line: rat KCNQ2 channel potentiation, selectivity assay for KCNQ1 potentiator project, KCNQ2-CHO-K1 cells (AID 493009;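 active = mean duplicate potentiation above the buffer control mean plus 5 SD of buffer wells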;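 also: assay conditions were tuned for KCNQ1 rather than KCNQ2 modulators; signal is max minus min fluorescence divided by baseline after thallium stimulus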). The note with it: FluxOR thallium flux fluorescence, at 10 µM; active compounds read high, scaled: buffer 0, activator control 100.
Experiment [5] addresses Potassium voltage-gated channel subfamily KQT member 1 (Homo sapiens) (UniProt P51787). The experiment in a line: KCNQ1 channel current potentiators, confirmation, orthogonal assay for KCNQ1 potentiator project, IonWorks patch clamp, KCNQ1-CHO cells (AID 493184;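 active = current rise at least 3 SD above the untreated control mean in each of two repeat wells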;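 as to current potentiation: percent change of the same well's current before compound addition so 0% = no change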). To be noted: automated patch clamp current, at 10 µM; active compounds read high. Background: The patch-clamp technique gives a direct electrical read-out from membranes.

The target of experiment [6] is T1, Potassium voltage-gated channel subfamily E member 1 (Homo sapiens) + Potassium voltage-gated channel subfamily KQT member 1 (Homo sapiens) (UniProt P15382+P51787). The experiment in a line: KCNQ1/KCNE1 complex potentiators, confirmation, selectivity assay for KCNQ1 potentiator project, thallium flux, CHO-K1 KCNQ1/E1 cells (AID 493186;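 active = mean duplicate activation above the buffer control mean plus 5 SD of those controls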;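 as to activation: 0% = assay buffer control and 100% = R-L3 activator control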). The note with it: FluxOR thallium flux, at 10 µM; active compounds read high.
T1 sequence (P51787 whole entry, looked up): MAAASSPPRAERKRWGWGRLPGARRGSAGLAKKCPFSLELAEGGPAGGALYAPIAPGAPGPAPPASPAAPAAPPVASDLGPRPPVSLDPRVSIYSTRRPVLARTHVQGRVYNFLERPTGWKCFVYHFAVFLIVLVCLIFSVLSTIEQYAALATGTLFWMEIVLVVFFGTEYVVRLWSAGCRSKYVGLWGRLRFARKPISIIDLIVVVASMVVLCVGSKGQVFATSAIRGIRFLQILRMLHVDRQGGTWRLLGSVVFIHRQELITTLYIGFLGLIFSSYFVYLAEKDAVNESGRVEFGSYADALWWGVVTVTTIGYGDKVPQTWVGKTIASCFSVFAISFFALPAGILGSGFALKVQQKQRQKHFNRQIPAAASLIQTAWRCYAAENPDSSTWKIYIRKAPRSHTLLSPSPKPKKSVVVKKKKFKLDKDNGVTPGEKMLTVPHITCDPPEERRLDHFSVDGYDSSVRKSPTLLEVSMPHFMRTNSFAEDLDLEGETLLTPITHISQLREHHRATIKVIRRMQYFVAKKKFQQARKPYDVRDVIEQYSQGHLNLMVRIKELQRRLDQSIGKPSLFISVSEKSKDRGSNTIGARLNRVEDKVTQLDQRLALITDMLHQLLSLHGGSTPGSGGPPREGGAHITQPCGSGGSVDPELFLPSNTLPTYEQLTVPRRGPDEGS

Experiment [7] is described as follows: thallium flux effects in parental CHO cells, counter-screen for KCNQ1 inhibitor project, cell-based, Tl flux (AID 588366;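 active = mean of duplicate thallium-flux fluorescence ratios in parental host cells more than 5 SD below the buffer control mean, cut at about 0.38 in these data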;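 also: ratio is peak minus minimum fluorescence divided by baseline fluorescence; actives read low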). The note with it: parental CHO-K1, FluxOR thallium flux fluorescence ratio; at 10 µM; active compounds read low; zero means no signal rise above baseline.
Experiment [8] has as its target Potassium voltage-gated channel subfamily KQT member 2 (Rattus norvegicus) (UniProt O88943). The experiment in a line: KCNQ2 channel inhibition, selectivity assay for KCNQ1 inhibitor project, cell-based (AID 651746;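 active = mean percent inhibition of the KCNQ2 thallium signal more than 5 SD above the buffer-only control wells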). To be noted: KCNQ2 cells, FluxOR thallium flux fluorescence, at 10 µM; active compounds read high.
The target in experiment [9] is T1, Potassium voltage-gated channel subfamily E member 1 (Homo sapiens) + Potassium voltage-gated channel subfamily KQT member 1 (Homo sapiens). Put plainly: KCNQ1/KCNE1 channel inhibition, selectivity assay for KCNQ1 inhibitor project, CHO-K1 cells, thallium flux, FluxOR (AID 652147;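 active = mean percent inhibition of duplicate wells above the buffer-only control mean plus 3 SD of those controls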). The note with it: FluxOR thallium flux fluorescence, at 10 µM; active compounds read high.

Unmarked numbers belong to inactive results. For some of these results: Potency and affinity values are given separately. The list shows a part of the results. The source made the active and inactive calls.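 The calls were made as follows, unless noted: active = primary screen inhibitor hit that blocks the TRPC4 channel at some tested dose, yielding a dose curve; inactive = the rest.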

Short transient receptor potential channel 4 (Mus musculus), sequence (Q9QUQ5 whole entry, looked up): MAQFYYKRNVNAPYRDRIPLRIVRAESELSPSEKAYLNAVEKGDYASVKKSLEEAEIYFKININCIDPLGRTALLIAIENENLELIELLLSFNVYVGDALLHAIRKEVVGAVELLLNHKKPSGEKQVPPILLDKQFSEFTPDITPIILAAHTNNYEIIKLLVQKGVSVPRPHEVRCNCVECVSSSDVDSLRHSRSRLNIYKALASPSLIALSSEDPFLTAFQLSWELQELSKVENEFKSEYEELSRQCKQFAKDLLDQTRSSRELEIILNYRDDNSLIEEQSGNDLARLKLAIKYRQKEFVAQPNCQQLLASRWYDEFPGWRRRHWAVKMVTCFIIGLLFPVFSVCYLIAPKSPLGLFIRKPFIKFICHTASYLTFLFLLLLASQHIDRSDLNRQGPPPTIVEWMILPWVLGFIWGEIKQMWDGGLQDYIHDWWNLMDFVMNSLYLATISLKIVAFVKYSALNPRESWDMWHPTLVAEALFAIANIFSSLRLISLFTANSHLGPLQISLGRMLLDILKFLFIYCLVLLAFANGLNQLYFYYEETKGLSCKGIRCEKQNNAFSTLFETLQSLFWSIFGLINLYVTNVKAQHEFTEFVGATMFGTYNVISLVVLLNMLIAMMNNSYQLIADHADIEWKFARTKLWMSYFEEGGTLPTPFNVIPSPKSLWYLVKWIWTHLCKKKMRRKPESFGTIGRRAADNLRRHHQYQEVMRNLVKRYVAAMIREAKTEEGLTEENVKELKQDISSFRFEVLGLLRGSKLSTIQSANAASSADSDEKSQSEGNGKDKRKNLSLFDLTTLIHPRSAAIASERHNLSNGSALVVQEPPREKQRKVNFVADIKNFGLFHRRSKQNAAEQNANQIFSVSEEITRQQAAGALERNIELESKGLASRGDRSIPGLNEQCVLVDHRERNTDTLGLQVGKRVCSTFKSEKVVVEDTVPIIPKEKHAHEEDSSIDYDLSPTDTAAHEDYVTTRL
Potassium voltage-gated channel subfamily KQT member 2 (Rattus norvegicus), sequence (O88943 whole entry, looked up): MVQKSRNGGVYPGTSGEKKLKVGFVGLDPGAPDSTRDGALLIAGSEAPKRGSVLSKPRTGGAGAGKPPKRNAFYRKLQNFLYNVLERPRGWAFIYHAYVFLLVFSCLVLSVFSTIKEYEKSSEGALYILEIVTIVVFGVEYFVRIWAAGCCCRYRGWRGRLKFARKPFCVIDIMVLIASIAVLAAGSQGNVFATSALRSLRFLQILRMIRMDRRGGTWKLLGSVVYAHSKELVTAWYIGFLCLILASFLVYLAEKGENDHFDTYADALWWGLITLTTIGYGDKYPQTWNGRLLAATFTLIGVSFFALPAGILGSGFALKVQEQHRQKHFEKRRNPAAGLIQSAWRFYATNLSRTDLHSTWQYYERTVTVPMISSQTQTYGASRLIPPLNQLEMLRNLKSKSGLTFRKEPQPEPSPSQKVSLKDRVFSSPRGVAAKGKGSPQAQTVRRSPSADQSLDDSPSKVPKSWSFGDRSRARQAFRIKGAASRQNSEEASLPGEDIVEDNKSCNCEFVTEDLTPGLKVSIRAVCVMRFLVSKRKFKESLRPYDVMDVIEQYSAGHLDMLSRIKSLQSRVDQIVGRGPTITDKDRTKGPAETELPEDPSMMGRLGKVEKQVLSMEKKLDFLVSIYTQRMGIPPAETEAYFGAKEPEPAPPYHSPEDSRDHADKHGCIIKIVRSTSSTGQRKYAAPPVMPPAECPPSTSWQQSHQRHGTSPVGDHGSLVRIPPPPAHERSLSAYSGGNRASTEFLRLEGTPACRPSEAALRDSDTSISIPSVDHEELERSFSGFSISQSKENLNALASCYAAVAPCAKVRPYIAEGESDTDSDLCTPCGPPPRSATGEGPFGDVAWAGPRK
Potassium voltage-gated channel subfamily KQT member 1 (Homo sapiens), sequence (P51787 whole entry, looked up): as the sequence (P51787 whole entry, looked up) above

Take `Cc1onc(-c2ccccc2)c1C(=O)NNC(=S)NC(=O)c1ccc(Cl)cc1Cl`: the result in [1], in experiment [2], in experiment [4], in experiment [5] and in experiment [6] was inactive. Moreover, in [3], the potentiation is 29.5% (active).
`Cc1onc(-c2ccccc2)c1C(=O)NNC(=S)NC(=O)c1ccc(F)cc1`: the outcome in [1], in experiment [2], in [3], in experiment [4] and in experiment [6] was inactive. In addition, in experiment [5], the current potentiation is 16.2% (active).
With `Cc1onc(-c2ccccc2)c1C(=O)NNC(=S)NC(=O)c1ccc(Br)cc1`, the result in experiment [1], in [2], in experiment [3], in experiment [4], in experiment [5] and in experiment [6] was inactive.
`CC1CN(C(=O)c2ccc(NS(=O)(=O)c3ccc(C(C)(C)C)cc3)cc2)CC(C)O1` (stereo not given): the result in experiment [1], in [2], in experiment [3], in [4], in experiment [5] and in experiment [6] was inactive.
For the compound `Cc1ccc(OCC(=O)NNC(=S)NC(=O)C(C)(C)C)c(Br)c1`, the outcome in experiment [1], in experiment [2], in experiment [5] and in experiment [6] was inactive. In addition, the potentiation in experiment [3] is 73% (active); in experiment [4], 158% (active).
Consider `NC(=Nc1ccccc1)Nc1ccccc1`, for which the result in [1], in experiment [2], in experiment [3], in experiment [4], in experiment [5] and in [6] was inactive.
As for `CC(C)(C)C(=O)NC(=S)NNC(=O)C(c1ccccc1)c1ccccc1`, the outcome in experiment [1], in experiment [2], in [4], in experiment [5] and in experiment [6] was inactive. Besides, in experiment [3], the potentiation is 22% (active).
Regarding `Cc1ccccc1C(=O)NNC(=S)NC(=O)c1ccc(Cl)cc1Cl`, the outcome in [1], in [2] and in [5] was inactive. For the same compound, the potentiation in experiment [3] is 117% (active); in [4], 222% (active). Besides, the activation in experiment [6] is 19.9% (active).
As for `O=c1c2cc(Br)ccc2nc(-c2ccc(Cl)cc2)n1O`, the outcome in experiment [1] and in experiment [5] was inactive. In addition, in experiment [2], the activation was 654% (active). Also, the potentiation in experiment [3] is 354% (active); in [4], 708% (active).
Consider `CCCCC(=O)NNC(=S)NC(=O)C(c1ccccc1)c1ccccc1`, for which the result in [1], in [2], in experiment [3], in [4], in experiment [5] and in [6] was inactive.
Regarding `O=C(Nc1nnc(-c2cccs2)o1)c1cccc(C(F)(F)F)c1`, the outcome in experiment [1] and in experiment [5] was inactive. Also, the activation in experiment [2] was 208% (active). Besides, in experiment [3], the potentiation is 50% (active).
Consider `Cc1cccc(C(=O)NNC(=S)NC(=O)c2ccccc2)c1`, for which the outcome in experiment [1], in [2] and in experiment [5] was inactive. In addition, the potentiation in experiment [3] was 74.5% (active); in [4] it was 192% (active). Besides, the activation in experiment [6] was 46.6% (active).
`Cc1cccc(C(=O)NC(=S)NNC(=O)c2ccccc2Cl)c1`: the outcome in experiment [1], in experiment [2], in experiment [5] and in experiment [6] was inactive. The potentiation is 50.5% (active) in [3] and 158% (active) in [4].
In the case of `COc1ccc(C(=O)NC(=S)NNC(=O)c2cccc(C)c2)cc1`, the outcome in experiment [1], in experiment [2] and in experiment [5] was inactive. In addition, the potentiation in [3] was 128% (active); in experiment [4] it was 227% (active). In addition, the activation in [6] is 31.9% (active).
In the case of `CCN1/C(=C\c2ccc3ccccc3[n+]2CC)Sc2cc(C)ccc21`, the outcome in [1], in experiment [8] and in experiment [9] was inactive. Moreover, the fluorescence ratio (Tl flux) in experiment [7] is 0.043 (active).
